# Measurements taken from article doi:10.1101/2024.03.05.583629.
# Biological target: pT7_6His-AlfaTag-HOXD13 (human, UniProt P35453 263-343)
# Experiment: PADIT-seq
# Conditions: dsDNA, one strand shown
# Sequence of pT7_6His-AlfaTag-HOXD13 (P35453 263-343): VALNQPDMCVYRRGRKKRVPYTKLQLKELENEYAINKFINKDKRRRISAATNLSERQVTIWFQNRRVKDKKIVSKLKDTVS
row,Sequence,binding signal [log2FC]
1,CTCGAGGATATCAAGATCTGGCCTCGGCGCGATGGCGGGAACCTCTAGCTAGCCGACTCACTATAGGGATAATCGCCCTGAGCAAAGACC,-0.944 ± 0.133
2,CTCGAGGATATCAAGATCTGGCCTCGGCCTTTTAACGGGAACCTCTAGCTAGCCGACTCACTATAGGGATAATCGCCCTGAGCAAAGACC,1.98 ± 0.0882
3,CTCGAGGATATCAAGATCTGGCCTCGGCTTTTTAACAGGAACCTCTAGCTAGCCGACTCACTATAGGGATAATCGCCCTGAGCAAAGACC,2.05 ± 0.0793
4,CTCGAGGATATCAAGATCTGGCCTCGGCGTTCTAAAAGGAACCTCTAGCTAGCCGACTCACTATAGGGATAATCGCCCTGAGCAAAGACC,-0.197 ± 0.0802
5,CTCGAGGATATCAAGATCTGGCCTCGGCAAGTTAAAAGGAACCTCTAGCTAGCCGACTCACTATAGGGATAATCGCCCTGAGCAAAGACC,1.07 ± 0.0825
6,CTCGAGGATATCAAGATCTGGCCTCGGCGTTTTATTAGGAACCTCTAGCTAGCCGACTCACTATAGGGATAATCGCCCTGAGCAAAGACC,3.19 ± 0.0762
7,CTCGAGGATATCAAGATCTGGCCTCGGCCGCCCAGTTGGAACCTCTAGCTAGCCGACTCACTATAGGGATAATCGCCCTGAGCAAAGACC,-0.996 ± 0.138
8,CTCGAGGATATCAAGATCTGGCCTCGGCTTTTTAGTCGGAACCTCTAGCTAGCCGACTCACTATAGGGATAATCGCCCTGAGCAAAGACC,-0.553 ± 0.126
9,CTCGAGGATATCAAGATCTGGCCTCGGCTTTTTACCCGGAACCTCTAGCTAGCCGACTCACTATAGGGATAATCGCCCTGAGCAAAGACC,-0.11 ± 0.103
10,CTCGAGGATATCAAGATCTGGCCTCGGCGCGGTAGCGGGAACCTCTAGCTAGCCGACTCACTATAGGGATAATCGCCCTGAGCAAAGACC,-1.07 ± 0.136
